# Test results published in PubChem BioAssay.
# Active and inactive are the calls of the source. Unless noted, how the calls were made is not given here.
# Assays:
# [1] = system: Wnt5a (protein binding on small-molecule microarray); assay: Wnt5a binders on small-molecule microarray, primary screen, biophysical, 635/667 nm fluorescence (AID 1142); conditions: 635 nm fluorescence, higher = more signal;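 further: fluorescence read at 667 nm with signal to noise per printed feature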
# [2] = cell viability in Huh7 cells, primary screen, cytotoxicity control for HCV replication inhibitor project, CellTiter-Glo luminescence, basal, 48 h (AID 1143); conditions: Huh7 HCV replicon, higher = more signal, called active from +8 up or from −8 down;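 further: Huh7 hepatoma cells carrying a hepatitis C replication reporter with no stimulus; test concentration not given here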
# [3] = P. aeruginosa biofilm formation inhibitors, primary screen, PAO1 strain, BacTiter-Glo luminescence, LB-PBS (AID 1144); conditions: 12 h, higher = more signal
# [4] = CREB reporter modulators without forskolin, primary screen, cell-based, PC12, CRE-LacZ reporter, unstimulated (AID 1145); conditions: no forskolin, luminescence, 4.5 h, higher = more signal, called active from +8 up or from −8 down
# [5] = CREB reporter modulators under forskolin, primary screen, cell-based, PC12, CRE-LacZ reporter, forskolin-stimulated (AID 1146); conditions: luminescence, 4.5 h, higher = more signal, called active from +8 up or from −8 down;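 further: PC12 cells with 6xCRE LacZ reporter stimulated by forskolin 10 µM; beta-galactosidase reporter signal reflecting CREB driven transcription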
# [6] = target: Streptavidin (Streptomyces avidinii) (UniProt P22629); assay: streptavidin binders on small-molecule microarray, primary screen, artefact control for SMM compound annotation, biophysical, 635/667 nm fluorescence (AID 1147); conditions: streptavidin binding, higher = more signal;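 further: signal reflects streptavidin binding to arrayed compounds as a control protein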
# [7] = small-molecule binders of probe aInhba, primary screen, biochemical, small-molecule microarray, 635/667 nm fluorescence (AID 1148); conditions: higher = more signal;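 further: score merges 667nm spot fluorescence with signal-to-noise for antibody binding to printed compounds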
# [8] = target: Torsin-1A (Homo sapiens) (UniProt O14656); assay: torsin A binders from cell lysate, primary screen, small-molecule microarray, wild-type, 635/667 nm (AID 1149); conditions: COS7 hTOR1A-WT lysate, 635 nm fluorescence, higher = more signal
# [9] = target: Torsin-1A (Homo sapiens) (UniProt O14656); assay: small-molecule binders of mutant TOR1A in lysate, primary screen, cell lysate, small-molecule microarray, COS7 lysate, 635/667 nm fluorescence (AID 1150); conditions: COS7 hTOR1A mutant lysate, 635 nm fluorescence, higher = more signal;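 further: score pools 667 nm emission and signal to noise measuring lysate protein binding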
# [10] = system: Sonic hedgehog protein (Shh); assay: small-molecule binders of Shh protein, primary screen, biochemical, small-molecule microarray, 635/667 nm fluorescence (AID 1151); conditions: small-molecule microarray binding, 635 nm fluorescence; higher = more signal;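 further: Shh protein binding to compounds spotted on small-molecule microarray slides; score combines spot fluorescence intensity with signal-to-noise across triplicate slides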
# [11] = E. coli DRC41 culture turbidity changes, primary screen, E. coli filamentation inducer project, strain DRC41, OD650, 48 h (AID 1152);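 further: E. coli MC1000 strain DRC41 lacking acrAB efflux pump and sulA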; conditions: E. coli DRC41 (acrAB sulA), higher = more signal, called active from +8 up or from −8 down
# [12] = small-molecule binders of probe aLefty1, primary screen, biochemical, small-molecule microarray, 635/667 nm fluorescence (AID 1153); conditions: higher = more signal;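 further: score merges spot fluorescence with signal-to-noise ratio from the scanned slide images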
# [13] = PSAC antagonists in infected red cells, primary screen, cell-based, P. falciparum Indochina, OD700, 1 h (AID 1154); conditions: P. falciparum Indochina infected RBC osmotic lysis, higher = more signal, called active from +8 up or from −8 down
# [14] = PSAC antagonists in infected red cells, primary screen, cell-based, P. falciparum Indochina, OD700, 2 h (AID 1155);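 further: lysis reports solute entry through the parasite surface anion channel PSAC; channel blockers reduce lysis of infected cells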; conditions: P. falciparum Indochina infected erythrocytes, osmotic lysis OD700; higher = more signal, called active from +8 up or from −8 down
# [15] = osmotic lysis modulators in infected erythrocytes, primary screen, PSAC antagonist project, cell-based, P. falciparum Indochina, OD700, 3 h (AID 1156); conditions: higher = more signal, called active from +8 up or from −8 down
# [16] = PSAC antagonists in infected red cells, primary screen, cell-based, P. falciparum Indochina, OD700, 18 h (AID 1157); conditions: P. falciparum Indochina infected erythrocytes, osmotic lysis OD700, 18 h; higher = more signal, called active from +8 up or from −8 down
# [17] = modulators of S6 phosphorylation in cells, primary screen, cell-based, A549, cytoblot, luminescence, serum-stimulated (AID 1158); conditions: A549 phospho-S6 cytoblot, 5 h, higher = more signal;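 further: serum-stimulated A549 lung adenocarcinoma cells; signal is phosphorylated S6 detected by cytoblot immunostaining with HRP secondary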
# [18] = target: NADPH oxidase 2 (Homo sapiens) (UniProt P04839); assay: NOX2-dependent H2O2 signal modulators, primary screen, NOX inhibitor project, cell-based, HEK293-NOX2, PMA-stimulated, Amplex Red fluorescence (AID 1159); conditions: 45 min, higher = more signal, called active from +8 up or from −8 down; further: test concentration not given here
# [19] = target: NADPH oxidase 4 (Homo sapiens) (UniProt Q9NPH5); assay: NOX4-dependent H2O2 signal modulators, primary screen, NOX inhibitor project, cell-based, HEK293-NOX4, tetracycline-induced, Amplex Red fluorescence (AID 1160); conditions: 45 min, higher = more signal, called active from +8 up or from −8 down
# [20] = target: NADPH oxidase 5 (Homo sapiens) (UniProt Q96PH1); assay: NOX5-dependent H2O2 signal modulators, primary screen, NOX inhibitor project, cell-based, HEK293-NOX5, Amplex Red fluorescence (AID 1161); conditions: HEK293-NOX5, ionomycin, 45 min, higher = more signal
# Chain of NADPH oxidase 5 (Homo sapiens) (Q96PH1 whole entry, looked up): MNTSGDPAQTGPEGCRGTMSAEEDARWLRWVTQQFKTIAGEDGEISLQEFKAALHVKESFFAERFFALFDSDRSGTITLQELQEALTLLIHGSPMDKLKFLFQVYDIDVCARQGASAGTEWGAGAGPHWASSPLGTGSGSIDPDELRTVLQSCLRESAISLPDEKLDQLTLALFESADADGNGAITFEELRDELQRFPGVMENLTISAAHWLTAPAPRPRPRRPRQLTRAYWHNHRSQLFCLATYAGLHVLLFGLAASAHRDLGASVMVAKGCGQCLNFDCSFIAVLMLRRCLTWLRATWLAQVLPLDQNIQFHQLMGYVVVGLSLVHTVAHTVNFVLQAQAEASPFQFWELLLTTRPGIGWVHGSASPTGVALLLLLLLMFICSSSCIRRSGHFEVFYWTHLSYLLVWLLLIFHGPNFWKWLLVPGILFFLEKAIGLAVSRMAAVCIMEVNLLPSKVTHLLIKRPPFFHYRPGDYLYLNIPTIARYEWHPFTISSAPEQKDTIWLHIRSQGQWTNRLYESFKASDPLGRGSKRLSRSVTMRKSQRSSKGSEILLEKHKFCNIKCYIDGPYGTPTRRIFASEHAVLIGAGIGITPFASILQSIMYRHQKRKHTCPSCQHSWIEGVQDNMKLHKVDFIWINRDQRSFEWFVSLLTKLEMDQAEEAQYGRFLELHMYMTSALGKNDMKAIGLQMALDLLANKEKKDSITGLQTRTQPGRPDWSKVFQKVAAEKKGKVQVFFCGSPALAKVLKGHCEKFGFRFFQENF
# Chain of NADPH oxidase 4 (Homo sapiens) (Q9NPH5 whole entry, looked up): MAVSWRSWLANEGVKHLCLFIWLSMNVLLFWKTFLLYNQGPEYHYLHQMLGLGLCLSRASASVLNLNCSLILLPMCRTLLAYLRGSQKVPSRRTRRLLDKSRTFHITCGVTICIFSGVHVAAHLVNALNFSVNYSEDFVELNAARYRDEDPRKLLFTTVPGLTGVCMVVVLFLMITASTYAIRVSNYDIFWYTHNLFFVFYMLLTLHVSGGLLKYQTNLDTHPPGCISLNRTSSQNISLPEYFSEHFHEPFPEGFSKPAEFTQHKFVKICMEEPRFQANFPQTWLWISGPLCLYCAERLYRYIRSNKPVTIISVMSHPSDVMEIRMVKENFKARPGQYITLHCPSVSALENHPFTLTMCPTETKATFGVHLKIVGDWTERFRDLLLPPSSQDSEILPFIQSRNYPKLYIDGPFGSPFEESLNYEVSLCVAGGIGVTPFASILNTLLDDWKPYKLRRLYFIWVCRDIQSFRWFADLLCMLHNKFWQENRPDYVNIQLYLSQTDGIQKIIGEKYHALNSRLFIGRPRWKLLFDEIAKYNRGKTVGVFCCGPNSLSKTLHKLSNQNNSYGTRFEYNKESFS
# Chain of Streptavidin (Streptomyces avidinii) (P22629 whole entry, looked up): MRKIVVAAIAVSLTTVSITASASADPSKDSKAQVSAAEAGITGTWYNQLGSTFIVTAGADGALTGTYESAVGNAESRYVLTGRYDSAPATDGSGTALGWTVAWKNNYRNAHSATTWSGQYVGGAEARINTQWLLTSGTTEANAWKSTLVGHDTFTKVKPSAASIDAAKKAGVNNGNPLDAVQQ
# Chain of NADPH oxidase 2 (Homo sapiens) (P04839 whole entry, looked up): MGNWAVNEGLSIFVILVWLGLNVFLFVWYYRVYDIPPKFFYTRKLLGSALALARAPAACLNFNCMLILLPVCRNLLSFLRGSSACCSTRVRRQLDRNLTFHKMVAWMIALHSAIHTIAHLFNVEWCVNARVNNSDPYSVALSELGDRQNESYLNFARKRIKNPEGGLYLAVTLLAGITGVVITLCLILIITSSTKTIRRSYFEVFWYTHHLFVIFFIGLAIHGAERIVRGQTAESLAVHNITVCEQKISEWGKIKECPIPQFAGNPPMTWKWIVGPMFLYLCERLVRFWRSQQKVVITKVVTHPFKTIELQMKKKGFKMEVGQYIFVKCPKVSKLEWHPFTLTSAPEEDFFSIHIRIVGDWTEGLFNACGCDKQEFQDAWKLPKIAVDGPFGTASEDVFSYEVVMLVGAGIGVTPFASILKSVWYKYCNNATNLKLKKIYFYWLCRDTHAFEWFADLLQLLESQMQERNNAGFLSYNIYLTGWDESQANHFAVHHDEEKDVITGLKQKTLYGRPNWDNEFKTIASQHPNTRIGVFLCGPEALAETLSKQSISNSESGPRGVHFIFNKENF
# Chain of Torsin-1A (Homo sapiens) (O14656 whole entry, looked up): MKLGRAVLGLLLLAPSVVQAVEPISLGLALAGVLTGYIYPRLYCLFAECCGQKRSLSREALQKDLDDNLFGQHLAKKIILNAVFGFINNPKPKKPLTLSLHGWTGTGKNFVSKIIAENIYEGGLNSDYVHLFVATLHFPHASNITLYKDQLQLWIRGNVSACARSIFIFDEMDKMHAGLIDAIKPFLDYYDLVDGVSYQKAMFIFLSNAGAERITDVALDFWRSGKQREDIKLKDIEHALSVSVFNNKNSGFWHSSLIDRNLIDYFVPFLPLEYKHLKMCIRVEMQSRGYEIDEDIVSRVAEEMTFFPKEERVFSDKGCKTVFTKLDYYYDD
smiles,measurement,setting,value
CCN1C(=O)[C@H]2[C@@H]3C(=CC[C@H]2C1=O)C(=O)[C@H]1O[C@H]1[C@H]3O,composite z-score,[1],0.116
same,z-score,[2],-5.2 (inactive)
same,z-score,[3],1.41 (inactive)
same,z-score,[4],2.79 (inactive)
same,z-score,[5],21.9 (active)
same,composite z-score,[6],0.49
same,composite z-score,[7],-0.183
same,composite z-score,[8],0.734
same,composite z-score,[9],0.348
same,composite z-score,[10],1.64
same,z-score,[11],-1.08 (inactive)
same,composite z-score,[12],-0.214
same,z-score,[13],1.17 (inactive)
same,z-score,[14],0.497 (inactive)
same,z-score,[15],0.244 (inactive)
same,z-score,[16],0.282 (inactive)
same,z-score,[17],-0.383
same,z-score,[18],0.428 (inactive)
same,z-score,[19],-1.86 (inactive)
same,z-score,[20],0.121
CC(C)[C@@H](OCc1ccccc1)[C@H](C)CON=C1[C@H]2CCn3c(=O)n(-c4ccccc4)c(=O)n3[C@H]2[C@H](O)[C@@H]2O[C@H]12,composite z-score,[1],0.186
same,z-score,[2],-0.367 (inactive)
same,z-score,[3],1.21 (inactive)
same,z-score,[4],-0.408 (inactive)
same,z-score,[5],1.2 (inactive)
same,composite z-score,[6],0.164
same,composite z-score,[7],-0.128
same,composite z-score,[8],0.0645
same,composite z-score,[9],0.41
same,composite z-score,[10],0.89
same,z-score,[11],0.352 (inactive)
same,composite z-score,[12],-0.186
same,z-score,[13],0.509 (inactive)
same,z-score,[14],-0.116 (inactive)
same,z-score,[15],-0.171 (inactive)
same,z-score,[16],0.245 (inactive)
same,z-score,[17],-0.952
same,z-score,[18],-0.662 (inactive)
same,z-score,[19],0.202 (inactive)
same,z-score,[20],-0.851
CCCNC(=O)OC[C@H]1O[C@H](CCON=C[C@@H](C)[C@H](OCc2ccccc2)C(C)C)C=C[C@@H]1Oc1ccc(OC)cc1,composite z-score,[1],-0.146
same,z-score,[2],-1.1 (inactive)
same,z-score,[3],-0.107 (inactive)
same,z-score,[4],1.28 (inactive)
same,z-score,[5],-0.0248 (inactive)
same,composite z-score,[6],-0.19
same,composite z-score,[7],-0.104
same,composite z-score,[8],-0.0998
same,composite z-score,[9],0.733
same,composite z-score,[10],0.0021
same,z-score,[11],-0.103 (inactive)
same,composite z-score,[12],-0.105
same,z-score,[13],1.77 (inactive)
same,z-score,[14],-1.58 (inactive)
same,z-score,[15],0.141 (inactive)
same,z-score,[16],-2.55 (inactive)
same,z-score,[17],2.11
same,z-score,[18],-1.7 (inactive)
same,z-score,[19],0.368 (inactive)
same,z-score,[20],-0.574
CCOC(=O)NN=C1C[C@@H](O)[C@@H](O)[C@@H]2[C@@H]3C(=O)N(CC)C(=O)[C@@H]3CC[C@H]12,composite z-score,[1],0.0375
same,z-score,[2],0.383 (inactive)
same,z-score,[3],0.345 (inactive)
same,z-score,[4],-0.656 (inactive)
same,z-score,[5],-0.628 (inactive)
same,composite z-score,[6],0.0571
same,composite z-score,[7],-0.252
same,composite z-score,[8],0.399
same,composite z-score,[9],0.441
same,composite z-score,[10],0.0046
same,z-score,[11],0.539 (inactive)
same,composite z-score,[12],-0.286
same,z-score,[13],-0.259 (inactive)
same,z-score,[14],0.072 (inactive)
same,z-score,[15],-0.466 (inactive)
same,z-score,[16],0.182 (inactive)
same,z-score,[17],-0.404
same,z-score,[18],-1.28 (inactive)
same,z-score,[19],0.199 (inactive)
same,z-score,[20],0.534
CC(=O)OC[C@H]1O[C@@H](ON=C2[C@H]3CCn4c(=O)n(-c5ccccc5)c(=O)n4[C@H]3[C@H](O)[C@@H]3O[C@H]23)[C@H](OC(C)=O)[C@@H](OC(C)=O)[C@@H]1OC(C)=O,composite z-score,[1],0.196
same,z-score,[2],1.03 (inactive)
same,z-score,[3],1.56 (inactive)
same,z-score,[4],-0.403 (inactive)
same,z-score,[5],0.265 (inactive)
same,composite z-score,[6],0.324
same,composite z-score,[7],0.0282
same,composite z-score,[8],0.0264
same,composite z-score,[9],0.422
same,composite z-score,[10],1.23
same,z-score,[11],-0.132 (inactive)
same,composite z-score,[12],0.106
same,z-score,[13],0.597 (inactive)
same,z-score,[14],0.454 (inactive)
same,z-score,[15],-0.258 (inactive)
same,z-score,[16],0.465 (inactive)
same,z-score,[17],-0.862
same,z-score,[18],-0.186 (inactive)
same,z-score,[19],-0.47 (inactive)
same,z-score,[20],0.187
COC(=O)[C@@H]1CC[C@H](C)[C@@H](c2ccc(C)cc2)N1C(=O)c1ccc(C=NOC[C@H]2O[C@H](c3ccccc3)C=C[C@@H]2Oc2ccc(OC)cc2)cc1,composite z-score,[1],-0.134
same,z-score,[2],-0.814 (inactive)
same,z-score,[3],0.605 (inactive)
same,z-score,[4],0.253 (inactive)
same,z-score,[5],0.718 (inactive)
same,composite z-score,[6],-0.216
same,composite z-score,[7],0.0018
same,composite z-score,[8],-0.671
same,composite z-score,[9],-0.329
same,composite z-score,[10],0.415
same,z-score,[11],0.229 (inactive)
same,composite z-score,[12],-0.0236
same,z-score,[13],0.639 (inactive)
same,z-score,[14],1.11 (inactive)
same,z-score,[15],0.708 (inactive)
same,z-score,[16],0.44 (inactive)
same,z-score,[17],-0.0476
same,z-score,[18],1.65 (inactive)
same,z-score,[19],0.846 (inactive)
same,z-score,[20],0.385
O=C1[C@H]2[C@H]3[C@H](O)[C@H](O)CC(=NO[C@@H]4O[C@H](CO)[C@@H](O)[C@H](O)[C@H]4O)[C@@H]3CC[C@H]2C(=O)N1C1CCCCC1,composite z-score,[1],0.258
same,z-score,[2],0.0805 (inactive)
same,z-score,[3],0.577 (inactive)
same,z-score,[4],0.342 (inactive)
same,z-score,[5],0.758 (inactive)
same,composite z-score,[6],0.247
same,composite z-score,[7],0.0342
same,composite z-score,[8],0.603
same,composite z-score,[9],0.0159
same,composite z-score,[10],0.635
same,z-score,[11],0.381 (inactive)
same,composite z-score,[12],-0.126
same,z-score,[13],0.785 (inactive)
same,z-score,[14],0.636 (inactive)
same,z-score,[15],1.04 (inactive)
same,z-score,[16],0.228 (inactive)
same,z-score,[17],0.322
same,z-score,[18],-0.336 (inactive)
same,z-score,[19],0.607 (inactive)
same,z-score,[20],0.573
CCC1=NOC(CCC2CC(OC(=O)NCc3cccc4c3OCO4)CC3(CCCC(COC(=O)NCCc4ccc(Cl)cc4)O3)O2)C1 (stereo not given),composite z-score,[1],-0.165
same,z-score,[2],-0.379 (inactive)
same,z-score,[3],0.612 (inactive)
same,z-score,[4],-0.0755 (inactive)
same,z-score,[5],-0.51 (inactive)
same,composite z-score,[6],-0.136
same,composite z-score,[7],-0.0963
same,composite z-score,[8],0.217
same,composite z-score,[9],0.672
same,composite z-score,[10],0.358
same,z-score,[11],0.13 (inactive)
same,composite z-score,[12],-0.103
same,z-score,[13],0.78 (inactive)
same,z-score,[14],-0.172 (inactive)
same,z-score,[15],-0.747 (inactive)
same,z-score,[16],-0.268 (inactive)
same,z-score,[17],-0.695
same,z-score,[18],1.28 (inactive)
same,z-score,[19],0.891 (inactive)
same,z-score,[20],0.984
